Out of some 650,000 compounds screened, about 6,800 (1%) were called active. This is one part of a sample in which actives are shown more often than they occur. No stated cut-off is given here; in the data, active means activation above about 4.9%; inactive means the rest.

G-protein coupled receptor 151 (Homo sapiens), sequence (Q8TDV0 whole entry, looked up): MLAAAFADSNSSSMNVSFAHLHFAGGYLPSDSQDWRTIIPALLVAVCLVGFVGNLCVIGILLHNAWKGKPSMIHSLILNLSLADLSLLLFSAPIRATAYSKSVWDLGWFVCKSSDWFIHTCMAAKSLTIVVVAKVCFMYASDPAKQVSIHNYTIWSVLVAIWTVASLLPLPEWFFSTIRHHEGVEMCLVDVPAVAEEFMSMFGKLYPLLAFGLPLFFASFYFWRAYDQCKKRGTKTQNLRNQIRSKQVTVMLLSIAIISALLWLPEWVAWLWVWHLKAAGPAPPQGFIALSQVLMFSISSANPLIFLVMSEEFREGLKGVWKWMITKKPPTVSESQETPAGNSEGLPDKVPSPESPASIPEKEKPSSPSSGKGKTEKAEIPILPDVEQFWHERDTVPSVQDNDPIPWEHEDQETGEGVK

The assay has as its target G-protein coupled receptor 151 (Homo sapiens) (UniProt Q8TDV0). The assay is described as follows: activators of human GPR151, primary screen, cell-based, PathHunter beta-arrestin, luminescence (AID 1508602).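 Further: 0% = median of compound wells and 100% = cells with positive control.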 The settings on record: PathHunter beta-arrestin GPR151 cells, at 11.2 µM, stronger effect = higher value.
In the case of `C=CCn1c2ccccc2c2nnc(SC(CC)C(=O)Nc3nc(C)c(C(=O)OCC)s3)nc21` (stereo not given), the activation is -0.843% (inactive).
For `CCN1CCN(C(=O)C(C)Oc2ccc(Cl)cc2Cl)CC1` (stereo not given) the value was -0.795% (inactive); for `COc1ccc(-c2noc(Nc3ccc(F)cc3)n2)cc1OC`, -0.36% (inactive).
For `Cc1nc(C)n(CCC(=O)N2CCN(Cc3ccccc3F)C[C@@H]2C(C)C)n1` the value was -0.818% (inactive).
For `COc1ccc(N2C(=O)C3CCCN3C2c2cccc(OC)c2)cc1` (stereo not given) the value was 6.4% (active); for `COc1ccccc1Nc1nc(-c2ccc(Br)cc2)cs1`, -0.402% (inactive).
As for `COCCn1c(C)cc(C(=O)CSc2nnc3scc(-c4ccc(C)cc4)n23)c1C`, the activation was 1.12% (inactive).
In the case of `CCN1CCN(Cc2cc([N+](=O)[O-])ccc2O)CC1` it was -0.921% (inactive); in that of `NC(C(=O)N1CCN(C(=O)Nc2ccc3[nH]ncc3c2)CC1)c1cccc(Br)c1` (stereo not given), -1.09% (inactive); in that of `COC(=O)C1=CN(Cc2ccc(Cl)cc2)C=C(C(=O)OC)C1c1cc(OC)c(O)c(OC)c1`, 8.56% (active).
With `O=C(c1ccccc1)N1CCN(c2nc3ccccc3o2)CC1`, the activation is 0.594% (inactive).
On to `O=C1CC(c2nc3ccccc3n2CC(O)COc2ccccc2)CN1c1ccccc1` (stereo not given), for which the activation was 1.94% (inactive).
For `C/C=C/C=C/C(=O)N1C(=O)C(=O)c2ccccc21` the value was -4.81% (inactive); for `O=C(Cn1nnc(-c2ccccc2)n1)N/N=C/c1c(O)ccc2ccccc12`, 1.41% (inactive); for `N#Cc1ccccc1CSc1nc2ccccc2o1`, -1.07% (inactive).
For `CCc1ccc(CN2CCc3nnc(-c4ccccc4)n3CC2)o1` the value was -0.804% (inactive); for `O=C(NNS(=O)(=O)c1ccc([N+](=O)[O-])cc1)Nc1cccc(C(F)(F)F)c1`, 0.535% (inactive).
`COc1ccc([N+](=O)[O-])cc1NC(=O)C1CC(Cl)=CCC1C(=O)O` (stereo not given): the activation was 6.77% (active).
In the case of `COc1cc(S(=O)(=O)NCCN2CCOCC2)ccc1Br` it was -1.15% (inactive).
For the compound `Cc1nc(N2CCCC2C(=O)N2CC3CCC2C3)nc2ccccc12` (stereo not given), the activation was 0.0962% (inactive).
For `O=C(N/N=C\c1ccccc1)c1ccccn1` the value was -3.62% (inactive).
For `O=C(NC1CCN(Cc2ccccc2)CC1)c1ccc(-c2ccccc2)s1` the value was 0.522% (inactive); for `O=C(Nc1cc([N+](=O)[O-])ccc1Cl)c1cc(Cl)ccc1Cl`, -0.475% (inactive); for `CC1(c2ccccc2NC(=O)c2ccc([N+](=O)[O-])cc2)CC1`, 6.15% (active).
Turning to `CC(C)CNC(=O)c1ccccc1NC(=O)c1ccc([N+](=O)[O-])cc1`, the activation is 1.87% (inactive).
In the case of `COc1cc(NC(=O)NCCN2CCN(c3ccccc3)CC2)cc(OC)c1` it was 0.531% (inactive); in that of `CCN(CC)c1nc(Nc2ccccc2)nc(N2CCOCC2)n1`, -0.263% (inactive); in that of `O=C(CCn1cnc2c(cnn2-c2ccc(F)cc2)c1=O)NCCC1=CCCCC1`, 7.05% (active).
In the case of `Cc1ccc(N2C(=O)CC(NCCc3ccccc3F)C2=O)cc1` (stereo not given) it was 0.306% (inactive).
For `O=C(Nc1ccc2oc(-c3ccccc3F)nc2c1)c1cc(I)ccc1Cl` the value was -1.58% (inactive); for `Cc1c(Cl)cccc1-n1c(/C=C/c2cccc3ccccc23)nc2ccccc2c1=O`, 1.58% (inactive); for `CCCc1cc(=O)[nH]c(Nc2cccc(O)c2)n1`, 0.777% (inactive).
Regarding `Cc1cc2nc(-c3cccc(NC(=O)COc4ccc(Br)cc4)c3)oc2cc1C`, the activation is -0.225% (inactive).
Take `COc1cccc(/C=C2/C(=O)NC(=O)N(c3ccccc3F)C2=O)c1`: the activation was 4.98% (active).
In the case of `CSc1ccc2nc(NC(=O)c3ccccc3Cl)sc2c1` it was -0.347% (inactive); in that of `COc1ccccc1C(=O)N1CCNC(=O)C1CC(=O)Nc1ccc(Cl)cc1` (stereo not given), -1.89% (inactive).
For `CCn1c(C)c(CCC(=O)NN2CCOCC2)c(=O)n2nc(-c3ccccc3OC)cc12` the value was -0.283% (inactive); for `COc1cc(NC(=O)c2sc3ncnc(N4CCCCC4)c3c2C)cc(OC)c1OC`, 5.99% (active); for `N#Cc1ccc(C(=O)OCc2ccc(Br)cc2)cc1`, -1.47% (inactive).
For `O=C1Cc2cc(S(=O)(=O)Nc3cccc(Cl)c3)cc3c2N1CCC3`, the activation was 5.26% (active).
As for `Brc1cccc(-c2cnc3ccc(NC4CCOCC4)nn23)c1`, the activation is -0.245% (inactive).
On to `CC1CCN(CC(=O)Nc2ccc(Cl)cc2)CC1`, for which the activation was -1.21% (inactive).
In the case of `CC1CN(c2ncnc3c2c(-c2ccccc2)cn3-c2cccc(C(F)(F)F)c2)CC(C)O1` (stereo not given) it was -1.46% (inactive); in that of `Cc1cc(=O)[nH]c(SCC(=O)Nc2ccccn2)n1`, 0.382% (inactive); in that of `Cc1nc(-c2cccc(NC(=O)C3CC(=O)c4ccccc43)c2)cs1` (stereo not given), 7.17% (active).
Regarding `Cc1ccc(CNC(=O)CCCCCn2c(SCc3cc(=O)n4ccccc4n3)nc3ccsc3c2=O)cc1`, the activation was 1.39% (inactive).
Consider `COc1ccc(C(=O)C2CCCN(S(=O)(=O)c3cccc(C)c3)C2)c(C)c1` (stereo not given), for which the activation is 5.47% (active).
As for `CCC(CC)C(=O)Nc1ccc(S(=O)(=O)Nc2ncccn2)cc1`, the activation is -0.125% (inactive).
In the case of `Cc1c2cnn(-c3ccccc3)c(=O)c2c(C)n1CCCC(=O)N1CCN(C)CC1` it was 0.178% (inactive).
For `Cc1ccc(NC(=O)C2(C)CC3c4ccccc4C2c2ccccc23)cc1C` (stereo not given), the activation was -0.659% (inactive).
For `N#Cc1cccc(S(=O)(=O)Nc2cccc(Br)c2)c1` the value was 0.99% (inactive); for `COc1ccc(CCNc2ncnc3c2nc(Nc2cccc(N(C)C)c2)n3C(C)C)cc1`, -3.07% (inactive); for `COc1cc(-c2coc3cc(O[C@@H]4O[C@H](CO)[C@@H](O)[C@H](O)[C@H]4O)c(OC)c(O)c3c2=O)cc(O)c1OC`, 8.99% (active).
In the case of `O=C(Cn1c(=O)n(Cc2ccc(F)cc2)c(=O)c2cccnc21)Nc1ccccc1F` it was 0.571% (inactive).
For `Cc1ccccc1NC(=O)Nn1cnnc1` the value was -0.0585% (inactive); for `CCN(CC)C(=O)C1CCCN(c2cc(Nc3ccccc3)nc(N)n2)C1` (stereo not given), 1.77% (inactive); for `Cc1cc(N2CCCC2)nc(N2CCN(C(=O)c3ccccc3Cl)CC2)n1`, 0.558% (inactive).
Turning to `Cc1cccc(C(=O)OCC(=O)NC(=O)NCc2ccccc2)c1C`, the activation is 0.774% (inactive).
On to `COC(=O)[C@@H]1CC(O)CN1C(=O)C12CC3CC(CC(C3)C1)C2` (stereo not given in full), for which the activation was 6.17% (active).
For `CC(C)NCCOCCOc1ccc(I)cc1` the value was 0.568% (inactive).
Regarding `COc1ccc(CN2CCNC(=O)C2CC(=O)N2CCCCC2)cc1OC` (stereo not given), the activation is 1.79% (inactive).
Regarding `COc1ccc(CNC2CCCN(c3nc(C)c4ccc(C)cc4n3)CC2)cc1OC` (stereo not given), the activation is -0.801% (inactive).
In the case of `CCOC(=O)c1sc2nc(SCc3ccc(Cl)cc3)n(Cc3cccc(Cl)c3)c(=O)c2c1C` it was -0.446% (inactive); in that of `Cc1cccc(NC(=S)N(CCCN2CCCC(C)C2)Cc2cccs2)c1` (stereo not given), 2.67% (inactive).
In the case of `O=C(N/N=C\c1ccc(I)o1)c1ccc(Br)cc1`, the activation is 1.14% (inactive).
For `O=C(O)CC(NS(=O)(=O)Cc1ccccc1)c1ccc(F)cc1` (stereo not given) the value was 1.1% (inactive).
In the case of `COc1cc(C(C)=Nc2c(C)n(C)n(-c3ccccc3)c2=O)cc(O)c1OC` it was 5.37% (active).
As for `COc1cc2c(cc1/C=C(\C#N)c1nc3ccccc3[nH]1)OCO2`, the activation was 0.566% (inactive).
For `Cn1ncc2c(NNC(=O)Cc3cccc4ccccc34)ncnc21` the value was 6.03% (active); for `O=C1c2ccccc2C(=O)C1(Nc1ccc(-c2ccccc2)cc1)c1ccccc1`, 0.902% (inactive).
In the case of `CN1C(=O)c2ccc(NC(=O)CCn3c(=O)oc4ccccc43)cc2C1=O` it was -1.74% (inactive); in that of `CCCn1c(=O)c2c(nc3n(-c4ccc(C)cc4)c(C)c(C)n23)n(C)c1=O`, 3.26% (inactive).
For `Cc1ccc(/C=N/Nc2nc3c(c(=O)[nH]c(=O)n3C)n2CC(O)COC(C)C)cc1` (stereo not given) the value was -0.049% (inactive); for `COc1cc(C2Nc3cc(C)c(C)cc3NC3=C2C(=O)CC(C)(C)C3)cc(OC)c1OC` (stereo not given), 0.742% (inactive); for `NC(=O)c1c(NC(=O)c2ccc(Oc3ccccc3)cc2)sc2c1CCCCC2`, -0.921% (inactive).
On to `Cc1ccc(-c2nnc(N3CCOCC3)c3ccccc23)cc1S(=O)(=O)N1CCCCC1`, for which the activation was -0.605% (inactive).
For `O=C1NC2(CCN(CC3CCC=CO3)CC2)Oc2ccccc21` (stereo not given) the value was -0.166% (inactive); for `Cc1cccc(C)c1-n1c(=S)sc2c(=O)n(-c3cccc(Cl)c3)c(SCC#N)nc21`, 7.07% (active).
For `COc1cccc(-c2nnc(SCC(=O)NCc3ccccc3)o2)c1` the value was -0.0263% (inactive); for `COc1cccc(-c2ocnc2C(=O)Nc2ccc3nc(-c4cccnc4)oc3c2)c1`, 7.47% (active); for `CC(C)N(CCNc1cc(N2CCOCC2)ncn1)C(C)C`, -0.393% (inactive).
For `COc1ccc(-n2c(SCC(=O)c3ccccc3)nc3sc4c(c3c2=O)CCCC4)cc1` the value was -0.298% (inactive).
With `COc1ccccc1N1CCN(c2ncnc3sc(C(=O)Nc4ccc5c(c4)OCCO5)c(C)c23)CC1`, the activation is -0.8% (inactive).
For `COc1ccc(-c2cc(N)n(S(=O)(=O)c3ccccc3)n2)c(OC)c1` the value was 6.94% (active); for `Cc1ccccc1-n1nc2c(c1NC(=O)C1CC1)CSC2`, 1.82% (inactive).
For `Cc1ccsc1C(=O)OCc1nc2ccccc2s1` the value was -2.54% (inactive); for `NS(=O)(=O)c1cccc(S(=O)(=O)c2ccc(Br)cc2)c1`, 1.39% (inactive).
In the case of `O=C(Cc1cccs1)NCCC1=CCCCC1` it was 9.81% (active); in that of `N=c1c(C(=O)NCc2cccnc2)cc2c(=O)n3ccccc3nc2n1CCO`, 1.18% (inactive); in that of `Cc1nn(C)c(C)c1-c1nc2c(NCCO)ncnc2n1C(C)C`, -0.731% (inactive).
`NC(=O)c1ccnc(N2CCc3ccccc3C2)c1`: the activation was 0.149% (inactive).
In the case of `Cc1[nH]nc(Nc2cccc(C(F)(F)F)c2)c1[N+](=O)[O-]` it was 0.158% (inactive); in that of `Cc1ccc(CN(C)Cc2nc3sc4c(c3c(=O)[nH]2)CCC4)o1`, 0.643% (inactive).
As for `COc1ccc(C(C)(C)C)cc1NC(=O)c1ccc2c(c1)NC(=O)C(C)S2` (stereo not given), the activation was -1.1% (inactive).
In the case of `c1ccc(N2CCN(c3ccccn3)CC2)nc1` it was -0.177% (inactive).

(Values after PubChem BioAssay AID1508602 (The Scripps Research Institute Molecular Screening Center, 2020).)
